Measurements taken from PubChem BioAssay AID434939 (The Scripps Research Institute Molecular Screening Center, 2010).
In all, about 2,300 compounds went through this assay and about 2,000 (87%) were called active. No stated cut-off is given here; in the data, active means activation above about 11%; inactive means the rest. The set was probably picked from earlier hits. These entries were drawn from the full list.

The compounds below were run against Nuclear receptor subfamily 1 group I member 2 (Homo sapiens) (UniProt O75469) (assay: human PXR activators, counter-screen for AHR activator project, cell-based, luciferase luminescence (AID 434939;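 further: human hepatoma DPX-2 cells expressing full-length human PXR; 0% = DMSO and 100% = reference agonist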)). Conditions: cell-based PXR reporter, at 11.6 µM, stronger effect = higher value.
Chain of Nuclear receptor subfamily 1 group I member 2 (Homo sapiens) (O75469 whole entry, looked up): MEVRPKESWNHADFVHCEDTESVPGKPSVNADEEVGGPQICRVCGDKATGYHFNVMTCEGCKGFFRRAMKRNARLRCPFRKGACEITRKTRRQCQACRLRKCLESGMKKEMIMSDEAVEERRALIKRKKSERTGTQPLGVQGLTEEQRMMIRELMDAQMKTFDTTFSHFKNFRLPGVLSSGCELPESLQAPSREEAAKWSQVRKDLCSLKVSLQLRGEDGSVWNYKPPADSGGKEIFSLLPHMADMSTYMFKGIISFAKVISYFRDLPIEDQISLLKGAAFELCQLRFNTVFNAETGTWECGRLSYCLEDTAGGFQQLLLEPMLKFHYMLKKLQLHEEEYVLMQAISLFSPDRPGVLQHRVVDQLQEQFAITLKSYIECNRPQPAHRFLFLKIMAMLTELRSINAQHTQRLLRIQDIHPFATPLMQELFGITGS

Row | SMILES | activation
1 | CCOC(=O)N1CCN(C(=O)c2cc3c(-c4ccc(Cl)cc4)nn(C)c3s2)CC1 | 48.9% (active)
2 | O=C(Nc1cccc(Cl)c1)C1CCCN(c2cnccn2)C1 (configuration not stated) | 29.6% (active)
3 | CC1Cc2ccccc2N1C(=O)CSc1nnc(C2CC2)n1C (configuration not stated) | 80.9% (active)
4 | Nc1[nH][nH]c(=O)c1N=Nc1ccc2c(c1)OCO2 | 11.2% (active)
5 | O=C(Nc1ccc(C2CC2(Cl)Cl)cc1)c1cccc([N+](=O)[O-])c1 (configuration not stated) | 19.2% (active)
6 | CC(C)n1cnc2c(Nc3cccc(Cl)c3)nc(N(CCO)CCCO)nc21 | 255% (active)
7 | C/C(=N\NC(=O)CNc1cccc2ccccc12)c1ccc(Br)s1 | 13.8% (active)
8 | CC(C)C(=O)Nc1c(C(=O)c2ccc(F)cc2)oc2ccccc12 | 25.4% (active)
9 | O=C(NCCCn1ccnc1)c1cc(-c2ccccc2)on1 | 41.3% (active)
10 | CN(C)c1nc(Nc2ccc(Cl)c(Cl)c2)nc(N(C)C)n1 | 23.1% (active)
11 | O=C(Nc1ccc(-c2csc(Nc3cccc(C(F)(F)F)c3)n2)cc1)c1cccc(C(F)(F)F)c1 | 5.47% (inactive)
12 | CCN(CC)C(=O)Oc1ccc(Br)cc1C(=O)Nc1ccc(F)c(Cl)c1 | 176% (active)
13 | CCn1c(NC(=O)c2nn(C)cc2Br)nc2ccccc21 | 22.6% (active)
14 | Cc1cccc(Nc2nc(-c3ccccc3)cs2)n1 | 25.5% (active)
15 | COc1ccc(C(=O)Nc2ccccc2C(=O)N/N=C/c2ccccc2OC)cc1 | 28% (active)
16 | Cn1cc(Cl)c(C(=O)NNC(=S)Nc2cccc(Cl)c2)n1 | 22.8% (active)
17 | Cc1ccnc(NC(=O)c2ccc(Cl)c([N+](=O)[O-])c2)c1 | 42.9% (active)
18 | NNc1nc2c(Cl)cccc2s1 | 8.29% (inactive)
19 | c1cnc(N2CCN(c3ccc4ccccc4n3)CC2)nc1 | 36.7% (active)
20 | O=C(Nc1ccc(OC(F)(F)F)cc1)c1ccc2c(c1)no[n+]2[O-] | 0.82% (inactive)
21 | Cc1cccc(NC(=O)Nc2ccc3c(c2)OCO3)n1 | 46.3% (active)
22 | CC(=O)Nc1ccc(-c2nc3ccccc3o2)cc1 | 10.9% (active)
23 | OCCNc1nc(Nc2ccc(Cl)c(Cl)c2)nc2ccccc12 | 13.8% (active)
24 | Cc1nn(Cc2ccc(Cl)cc2)c(Cl)c1/C=N/NC(=O)c1cccnc1 | 39.9% (active)

Row | SMILES | activation
25 | O=C(CSc1ccccn1)Nc1nc2c(ccc3ccccc32)s1 | 21.9% (active)
26 | COc1ccc(NC(=O)c2ccco2)cc1NC(=O)c1ccc(C#N)cc1F | 14.9% (active)
27 | Cc1cc(N2CCOCC2)nc(-c2ccc(Br)cc2)n1 | 43.3% (active)
28 | COc1ccccc1N1CCN(C(=O)c2cc3c(-c4ccc(Cl)cc4)nn(C)c3s2)CC1 | 39.5% (active)
29 | COc1cc(NC(=O)c2ccc(-c3csc(C)n3)cc2)c(OC)cc1Cl | 20.9% (active)
30 | Cn1nc(-c2ccc(Cl)cc2)c2cc(C(=O)NCc3ccco3)sc21 | 26.7% (active)
31 | COc1cc2ccccc2cc1C(=O)Nc1ccc(N2CCOCC2)cc1 | 30.4% (active)
32 | COc1cccc(OC)c1C(=O)Nc1ccc(N2CCCCC2)cc1 | 53.1% (active)
33 | COc1ccccc1Nc1ncnc2c1oc1ccccc12 | 21.1% (active)
34 | Cc1noc(C)c1/C=N/Nc1ccc2ccccc2n1 | 25.9% (active)
35 | Cc1ccnc(-n2sc3ccccc3c2=O)n1 | 25.7% (active)
36 | COc1cc(CNCc2ccc3c(c2)OCO3)c([N+](=O)[O-])cc1OC | 36.7% (active)
37 | Cc1nn(-c2ccccc2)c2[nH]c(C(F)(F)F)cc(=O)c12 | 25.8% (active)
38 | CCn1c2ccccc2c2cc(NC(=O)C/C(C)=N/NC(=O)c3ccccc3N)ccc21 | 45.7% (active)
39 | S=c1[nH]nc(-c2cc(-c3ccsc3)n[nH]2)n1-c1ccccc1 | 13.7% (active)
40 | N#C/C(=C(/O)COc1cccc2ccccc12)c1nc2ccccc2[nH]1 | 29.3% (active)
41 | CSc1ncccc1C(=O)Nc1nc2ccc(F)cc2s1 | 11.7% (active)
42 | COc1ccc(C2NC(=O)c3ccccc3N2)cc1 (configuration not stated) | 6.29% (inactive)
43 | O=C(Nc1cccc(Br)c1)c1ccc2snnc2c1 | 22.9% (active)
44 | Cc1ccc(-c2nc(C#N)c(NCCCn3ccnc3)o2)cc1 | 34.4% (active)
45 | COCCNc1nc(-c2ccccc2)nc2c1oc1ccccc12 | 28.9% (active)
46 | Cc1ccc(NC(=O)Nc2cccnc2)cc1 | 19.7% (active)
47 | Cc1cccc(NC(=O)c2ccc3ccccc3n2)n1 | 20.3% (active)
48 | CCc1nc(Nc2ccc3nccnc3c2)c2oc3ccccc3c2n1 | 45% (active)

Row | SMILES | activation
49 | COc1cccc(-c2nc3cc(C)ccc3o2)c1 | 31.3% (active)
50 | CC(C)n1ncc2c(C(=O)Nc3ccc(CC#N)cc3)cc(C3CC3)nc21 | 48.4% (active)
51 | COc1ccc(Nc2nc(-c3ccccc3)cs2)cc1 | 12.8% (active)
52 | O=C(Nc1ccc(Cl)cn1)c1cnn2cccnc12 | 35.9% (active)
53 | Cc1c(C(=O)NCC(c2ccco2)N2CCCC2)oc2ccc(Cl)cc12 (configuration not stated) | 56.2% (active)
54 | Cc1nnc(NC(=O)/C=C/c2ccco2)s1 | 36.6% (active)
55 | COc1ccc(OC)c(-c2csc(-c3cccs3)n2)c1 | 21.7% (active)
56 | CCSc1ccccc1C(=O)Nc1ccc2c(c1)OCO2 | 143% (active)
57 | C=CCOc1c(Br)cc(/C=N\n2nnnc2N)cc1OC | 78.1% (active)
58 | CCCCC(=O)Nc1ccc(C(=O)Nc2cc(C(F)(F)F)ccc2Cl)cc1 | 15.4% (active)
59 | O=C(NC1CC1)C1=C[C@H](c2c[nH]c3ccccc23)C[C@H](OCc2ccc(CO)cc2)O1 | 22.2% (active)
60 | COc1ccc(Nc2nnc(C)c3ccccc23)cc1 | 73.7% (active)
61 | Cc1cc(O)c(C(=O)/C=C/c2c(F)c(F)c(F)c(F)c2F)c(=O)o1 | 23.8% (active)
62 | CC(C(=O)N=Nc1c(O)n(C)c2ccc(Br)cc12)n1cnc2ccccc2c1=O (configuration not stated) | 60% (active)
63 | C(=N\Nc1ccc2ccccc2n1)/c1ccc2c(c1)OCO2 | -10.5% (inactive)
64 | Cc1ccc(Cl)cc1NC(=O)C1CCCN(c2cnccn2)C1 (configuration not stated) | 41.2% (active)
65 | CCOC(=O)c1nc(-c2ccc3c(c2)OCO3)[nH]c1C | 34.2% (active)
66 | COc1ccccc1NC(=O)C1=C(C)NC2=C(C(=O)CCC2)C1c1ccc(C)o1 (configuration not stated) | 111% (active)
67 | O=C(CC1Nc2ccccc2NC1=O)Nc1ccccc1 (configuration not stated) | 26.3% (active)
68 | CN(C)S(=O)(=O)Oc1ccccc1C(=O)Nc1ccccc1Cl | 82.8% (active)
69 | C/C(CC1CC(C)(C)OC1=O)=N/Nc1nc(-c2ccccc2)cs1 (configuration not stated) | 189% (active)
70 | NC(=O)Nc1ccccc1C(=O)NCCc1ccccc1 | 18.7% (active)
71 | Cc1csc(NC(=S)Nc2cccc(Cl)c2)n1 | 21.6% (active)
72 | O=C(Nc1cc(S(=O)(=O)Nc2ccc(Cl)cc2)ccc1O)c1ccc(F)cc1F | 38.8% (active)
